Measurements: the supplement of paper PMC10646978
± gives the standard deviation.

System: RAW-Dual (murine macrophage reporter line)
Experiment: NF-kB reporter (SEAP) activity fold change vs agonist alone; higher = enhanced NF-kB activity
Settings: modulator concentration 10 µM; agonist: CpG ODN 1826 0.5 ug/mL
In short: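 RAW-Dual murine macrophage reporter cells were plated at 50 000 per well in 384-well plates, pin-transferred compound to 10 μM final, and pre-incubated for 1 hour at 37 °C before a PRR agonist was added and the cells incubated overnight. NF-κB activity was read from supernatant SEAP with QUANTI-Blue at 620 nm absorbance, and IRF activity from Lucia luciferase with QUANTI-Luc by luminescence. Each signal was expressed as fold change by dividing by the mean agonist-only control on the same plate. Two replicate plates were averaged, with errors obtained by propagation.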

Point of comparison: `COc1ccc(Cc2nnc(C3CCN(S(C)(=O)=O)CC3)s2)cc1`, NF-kB reporter 0.978 ± 0.069. Against it:
- CC(C(=O)O)c1ccc(C(=O)c2cccs2)cc1 (stereo not given) — within error, 1.17 ± 0.17
- CCOC(=O)Nc1ccc(NCc2ccc(F)cc2)nc1N.O=C(O)/C=C/C(=O)O — higher, 1.21 ± 0.16
- O=C(NC1CCCCCC1)c1ccc([N+](=O)[O-])cc1Cl — within error, 1.1 ± 0.084
- Cc1cc(CCNC(=O)c2nc3ccccc3s2)nn1C — within error, 1.1 ± 0.062
- CCC(=O)Nc1ccc(S(=O)(=O)N2CCC(Oc3ncnc(CC)c3F)C2)c(C)c1 (stereo not given) — within error, 1 ± 0.043
- Cl.O=S(=O)(c1cccc2cnccc12)N1CCCNCC1 — lower, 0.76 ± 0.1
- N#CC(=Cc1ccc(-c2ccc(Cl)cc2)o1)C(N)=O — lower, 0.783 ± 0.062
- O=C1CC(c2ccc(O)cc2)Oc2cc(O)cc(O)c21 (stereo not given) — within error, 1.31 ± 0.34
- Cc1noc(C)c1CN1CCC(C(F)(F)F)CC1.Cl — within error, 0.908 ± 0.048
- Cc1cccc(OCCCOc2cccc3cccnc23)c1C — lower, 0.735 ± 0.068
- COC(=O)C1C(=O)C(=CNc2ccccc2C)C(=O)CC1(C)C (stereo not given) — within error, 1.07 ± 0.092
- Cc1ccc(-c2ncnn2-c2ccc(Cl)cc2)cc1 — within error, 0.922 ± 0.072
- COc1ccnc(CS(=O)c2nc3ccc(OC(F)F)cc3[nH]2)c1OC (stereo not given) — within error, 1.18 ± 0.16
- Cc1cc(OC2CN(C(=O)Cn3cnc4ccccc43)C2)cc(=O)n1C1CC1 — higher, 1.16 ± 0.11
- COc1ccc(-c2ccc(OCCNC(=O)Cc3ccc(Br)cc3)nn2)cc1 — within error, 0.959 ± 0.049
- CCS(=O)(=O)N1CCC2(CC1)NC(=O)N(CCOc1ccccc1)C2=O — within error, 0.871 ± 0.041
- Cc1nc2ccc(CN(C)c3ccc(C(=O)N[C@@H](CCC(=O)O)C(=O)O)s3)cc2c(=O)[nH]1 — higher, 1.28 ± 0.1
- NC(=O)CN1C(=O)C2C3c4ccccc4C(c4ccccc43)C2C1=O (stereo not given) — within error, 1.1 ± 0.083
- CCOc1ccc(OCCCCOc2cccc(C)c2)cc1 — within error, 0.961 ± 0.094
- O=C(CCc1csc(NC(=O)c2ccco2)n1)Nc1ccc(Cl)cc1 — within error, 0.9 ± 0.069
- COc1ccc(Nc2nc(Nc3ccc4ncccc4c3)nc(N3CCOCC3)n2)cc1 — lower, 0.279 ± 0.013
- O=C(NC12CC3CC(CC(C3)C1)C2)N1CCOCC1 — within error, 0.95 ± 0.16
- CC[C@H](C)C(=O)O[C@H]1C[C@@H](C)C=C2C=C[C@H](C)[C@H](CC[C@@H]3C[C@@H](O)CC(=O)O3)[C@H]21 — higher, 2.37 ± 0.12
- CC(=O)Nc1ccc(NC(=S)NC(=O)C=Cc2ccc(Cl)cc2)cc1 — within error, 1.08 ± 0.069
- COc1ccc(C=NNC(=O)CSc2nnc(-c3ccccc3)n2-c2ccccc2)cc1OC — higher, 1.14 ± 0.091
- Cl.Fc1ccc(C2CCNCC2COc2ccc3c(c2)OCO3)cc1 (stereo not given) — within error, 0.829 ± 0.23
- CCCOc1ccc(C=CC(=O)Nc2ccc(S(=O)(=O)Nc3ncccn3)cc2)cc1OC — within error, 0.938 ± 0.077
- O=c1c(O)c(-c2cc(O)c(O)c(O)c2)oc2cc(O)cc(O)c12 — higher, 1.51 ± 0.41
- CC(=NNC(=O)COc1ccc(Cl)cc1[N+](=O)[O-])c1cccc(Br)c1 — within error, 0.961 ± 0.091
- CCCCCn1c(=O)[nH]c2cc(C(=O)N3CCN(C(=O)OCC)CC3)ccc2c1=O — higher, 1.12 ± 0.065
- CC(C)(C)NCC(=O)Nc1ccc(S(N)(=O)=O)cc1 — lower, 0.762 ± 0.061
- NC(=O)c1ccc(N2CCOCC2)c([N+](=O)[O-])c1 — within error, 1.04 ± 0.087
- O=C(c1ccc(OC(F)(F)F)cc1)N1CCC(Oc2cccnn2)CC1 — within error, 1.04 ± 0.094
- CC(NCCC(c1ccccc1)c1ccccc1)c1ccccc1.Cl (stereo not given) — lower, 0.274 ± 0.11
- COc1ccc(CCN(C)CCCC(C#N)(c2ccc(OC)c(OC)c2)C(C)C)cc1OC.Cl (stereo not given) — within error, 0.742 ± 0.21
- O=C1C(N2CCC(O)C2)CCN1CC(F)(F)F (stereo not given) — within error, 0.992 ± 0.12
- Fc1ccc(CN2CCc3c([nH]c4ccccc34)C2)c(F)c1 — lower, 0.636 ± 0.051
- O=C(NCCCn1ccc2cccnc21)c1nc2ccccc2s1 — within error, 0.766 ± 0.19
- CCn1cc(C(=O)O)c(=O)c2cc(F)c(N3CCN(C)CC3)cc21.CS(=O)(=O)O — within error, 1.12 ± 0.15

Same assay, conditions: modulator concentration 10 µM; agonist: LPS 0.1 ug/mL

Point of comparison: `CC(C(=O)O)c1ccc(C(=O)c2cccs2)cc1` (stereo not given), NF-kB reporter 1.08 ± 0.24. Against it:
- CCOC(=O)Nc1ccc(NCc2ccc(F)cc2)nc1N.O=C(O)/C=C/C(=O)O — within error, 1.3 ± 0.34
- O=C(NC1CCCCCC1)c1ccc([N+](=O)[O-])cc1Cl — within error, 0.94 ± 0.07
- Cc1cc(CCNC(=O)c2nc3ccccc3s2)nn1C — within error, 0.978 ± 0.12
- CCC(=O)Nc1ccc(S(=O)(=O)N2CCC(Oc3ncnc(CC)c3F)C2)c(C)c1 (stereo not given) — within error, 1.06 ± 0.087
- Cl.O=S(=O)(c1cccc2cnccc12)N1CCCNCC1 — within error, 1.01 ± 0.27
- N#CC(=Cc1ccc(-c2ccc(Cl)cc2)o1)C(N)=O — within error, 0.875 ± 0.14
- O=C1CC(c2ccc(O)cc2)Oc2cc(O)cc(O)c21 (stereo not given) — within error, 1.27 ± 0.17
- Cc1noc(C)c1CN1CCC(C(F)(F)F)CC1.Cl — within error, 0.947 ± 0.081
- Cc1cccc(OCCCOc2cccc3cccnc23)c1C — within error, 0.895 ± 0.055
- COC(=O)C1C(=O)C(=CNc2ccccc2C)C(=O)CC1(C)C (stereo not given) — within error, 1.02 ± 0.075
- Cc1ccc(-c2ncnn2-c2ccc(Cl)cc2)cc1 — lower, 0.785 ± 0.051
- COc1ccnc(CS(=O)c2nc3ccc(OC(F)F)cc3[nH]2)c1OC (stereo not given) — within error, 0.901 ± 0.1
- Cc1cc(OC2CN(C(=O)Cn3cnc4ccccc43)C2)cc(=O)n1C1CC1 — within error, 1.09 ± 0.099
- COc1ccc(-c2ccc(OCCNC(=O)Cc3ccc(Br)cc3)nn2)cc1 — the same, 1.08 ± 0.084
- CCS(=O)(=O)N1CCC2(CC1)NC(=O)N(CCOc1ccccc1)C2=O — within error, 1.05 ± 0.11
- Cc1nc2ccc(CN(C)c3ccc(C(=O)N[C@@H](CCC(=O)O)C(=O)O)s3)cc2c(=O)[nH]1 — within error, 1.03 ± 0.052
- COc1ccc(Cc2nnc(C3CCN(S(C)(=O)=O)CC3)s2)cc1 — within error, 1.04 ± 0.085
- NC(=O)CN1C(=O)C2C3c4ccccc4C(c4ccccc43)C2C1=O (stereo not given) — within error, 0.962 ± 0.073
- CCOc1ccc(OCCCCOc2cccc(C)c2)cc1 — within error, 1.11 ± 0.074
- O=C(CCc1csc(NC(=O)c2ccco2)n1)Nc1ccc(Cl)cc1 — within error, 0.87 ± 0.071
- COc1ccc(Nc2nc(Nc3ccc4ncccc4c3)nc(N3CCOCC3)n2)cc1 — within error, 1.36 ± 0.11
- O=C(NC12CC3CC(CC(C3)C1)C2)N1CCOCC1 — within error, 1.02 ± 0.084
- CC[C@H](C)C(=O)O[C@H]1C[C@@H](C)C=C2C=C[C@H](C)[C@H](CC[C@@H]3C[C@@H](O)CC(=O)O3)[C@H]21 — higher, 1.5 ± 0.12
- CC(=O)Nc1ccc(NC(=S)NC(=O)C=Cc2ccc(Cl)cc2)cc1 — within error, 1.09 ± 0.096
- COc1ccc(C=NNC(=O)CSc2nnc(-c3ccccc3)n2-c2ccccc2)cc1OC — within error, 1.14 ± 0.074
- Cl.Fc1ccc(C2CCNCC2COc2ccc3c(c2)OCO3)cc1 (stereo not given) — within error, 0.938 ± 0.089
- CCCOc1ccc(C=CC(=O)Nc2ccc(S(=O)(=O)Nc3ncccn3)cc2)cc1OC — within error, 1.03 ± 0.06
- O=c1c(O)c(-c2cc(O)c(O)c(O)c2)oc2cc(O)cc(O)c12 — lower, 0.772 ± 0.04
- CC(=NNC(=O)COc1ccc(Cl)cc1[N+](=O)[O-])c1cccc(Br)c1 — within error, 1.11 ± 0.064
- CCCCCn1c(=O)[nH]c2cc(C(=O)N3CCN(C(=O)OCC)CC3)ccc2c1=O — within error, 1.09 ± 0.068
- CC(C)(C)NCC(=O)Nc1ccc(S(N)(=O)=O)cc1 — within error, 0.821 ± 0.064
- NC(=O)c1ccc(N2CCOCC2)c([N+](=O)[O-])c1 — within error, 1 ± 0.089
- O=C(c1ccc(OC(F)(F)F)cc1)N1CCC(Oc2cccnn2)CC1 — within error, 1.25 ± 0.1
- CC(NCCC(c1ccccc1)c1ccccc1)c1ccccc1.Cl (stereo not given) — lower, 0.64 ± 0.047
- COc1ccc(CCN(C)CCCC(C#N)(c2ccc(OC)c(OC)c2)C(C)C)cc1OC.Cl (stereo not given) — within error, 1.02 ± 0.25
- O=C1C(N2CCC(O)C2)CCN1CC(F)(F)F (stereo not given) — within error, 1.04 ± 0.1
- Fc1ccc(CN2CCc3c([nH]c4ccccc34)C2)c(F)c1 — lower, 0.378 ± 0.05
- O=C(NCCCn1ccc2cccnc21)c1nc2ccccc2s1 — within error, 1.04 ± 0.092
- CCn1cc(C(=O)O)c(=O)c2cc(F)c(N3CCN(C)CC3)cc21.CS(=O)(=O)O — within error, 1.3 ± 0.22
